Laboratory results: PubChem BioAssay (NCI)
The panel holds about 83,000 compounds, 20% with a hit somewhere; the sample as a whole holds those more often.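 The test compound was applied at a single concentration to cells in 96-well plates for 48 hours, and percent growth was recorded.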 Values without a mark were called inactive. Active and inactive are the calls of the source. Rule for the calls: active = growth percent below 10; inactive = the rest.

Experiments:
Test in all cases: NCI-60 one-dose screen, 48 h (100 = growth as untreated, 0 = no growth, -100 = all killed)
Conditions in all cases: 10 µM unless noted
DU-145 prostate = tested on: DU-145 prostate
K-562 leukemia = tested on: K-562 leukemia
MALME-3M melanoma = tested on: MALME-3M melanoma
MDA-MB-231 breast = tested on: MDA-MB-231 breast
SF-268 CNS = tested on: SF-268 CNS
SF-295 CNS = tested on: SF-295 CNS
SF-539 CNS = tested on: SF-539 CNS
UACC-257 melanoma = tested on: UACC-257 melanoma
M14 melanoma = tested on: M14 melanoma
HCT-15 colon = tested on: HCT-15 colon
HT29 colon = tested on: HT29 colon
SNB-75 CNS = tested on: SNB-75 CNS
SNB-19 CNS = tested on: SNB-19 CNS
U251 CNS = tested on: U251 CNS
PC-3 prostate = tested on: PC-3 prostate
SK-MEL-5 melanoma = tested on: SK-MEL-5 melanoma
UACC-62 melanoma = tested on: UACC-62 melanoma
LOX IMVI melanoma = tested on: LOX IMVI melanoma
SK-MEL-28 melanoma = tested on: SK-MEL-28 melanoma
RXF 393 renal = tested on: RXF 393 renal

O=C(O)C1CCN(S(=O)(=O)c2ccc(-c3ccccc3)cc2)CC1
growth (DU-145 prostate): 114%
growth (K-562 leukemia): 109%
growth (MALME-3M melanoma): 127%
growth (MDA-MB-231 breast): 98.7%
growth (SF-268 CNS): 108%
growth (SF-295 CNS): 192%
growth (SF-539 CNS): 109%
growth (UACC-257 melanoma): 56.2%
growth (M14 melanoma): 109%
growth (HCT-15 colon): 107%
growth (HT29 colon): 111%
growth (SNB-75 CNS): 102%
growth (SNB-19 CNS): 103%
growth (U251 CNS): 104%
growth (PC-3 prostate): 80.9%
growth (SK-MEL-5 melanoma): 108%
growth (UACC-62 melanoma): 94.5%
growth (LOX IMVI melanoma): 103%
growth (SK-MEL-28 melanoma): 91.4%

COC(=O)[C@H](Cc1cn(C)cn1)NC(=O)[C@H](Cc1ccccc1)NC(=O)Nc1cc(C(F)(F)F)cc(C(F)(F)F)c1
growth (DU-145 prostate): -99.7% [100 µM] (active)
growth (K-562 leukemia): -60.2% [100 µM] (active)
growth (MALME-3M melanoma): -86.3% [100 µM] (active)
growth (MDA-MB-231 breast): -90.8% [100 µM] (active)
growth (RXF 393 renal): -84.3% [100 µM] (active)
growth (SF-268 CNS): -94.8% [100 µM] (active)
growth (SF-539 CNS): -94% [100 µM] (active)
growth (UACC-257 melanoma): -96.6% [100 µM] (active)
growth (M14 melanoma): -90.9% [100 µM] (active)
growth (HCT-15 colon): -77.3% [100 µM] (active)
growth (HT29 colon): -82.4% [100 µM] (active)
growth (SNB-75 CNS): -98.2% [100 µM] (active)
growth (SNB-19 CNS): -95.9% [100 µM] (active)
growth (U251 CNS): -95.6% [100 µM] (active)
growth (PC-3 prostate): -95.6% [100 µM] (active)
growth (SK-MEL-5 melanoma): -97.1% [100 µM] (active)
growth (UACC-62 melanoma): -97.4% [100 µM] (active)
growth (LOX IMVI melanoma): -84.7% [100 µM] (active)
growth (SK-MEL-28 melanoma): -96.6% [100 µM] (active)

FCc1ncc(-c2ccc(C(F)(F)F)cc2)c(NC2CCCCCC2)n1
growth (DU-145 prostate): -27.6% [100 µM] (active)
growth (K-562 leukemia): -2.97% [100 µM] (active)
growth (MALME-3M melanoma): -16.9% [100 µM] (active)
growth (MDA-MB-231 breast): 0% [100 µM] (active)
growth (RXF 393 renal): 1.22% [100 µM] (active)
growth (SF-268 CNS): -0.671% [100 µM] (active)
growth (SF-295 CNS): -40.9% [100 µM] (active)
growth (UACC-257 melanoma): -6.1% [100 µM] (active)
growth (M14 melanoma): 2.44% [100 µM] (active)
growth (HCT-15 colon): 9.18% [100 µM] (active)
growth (HT29 colon): -33.6% [100 µM] (active)
growth (SNB-75 CNS): 28.6% [100 µM]
growth (SNB-19 CNS): 32.6% [100 µM]
growth (U251 CNS): -29.7% [100 µM] (active)
growth (PC-3 prostate): 7.27% [100 µM] (active)
growth (SK-MEL-5 melanoma): -3.43% [100 µM] (active)
growth (UACC-62 melanoma): 3.7% [100 µM] (active)
growth (LOX IMVI melanoma): -52.6% [100 µM] (active)
growth (SK-MEL-28 melanoma): 33.6% [100 µM]

Clc1ccc(C2c3ccccc3-c3nccn32)c(Cl)c1 (stereo not drawn)
growth (DU-145 prostate): 92.4%
growth (K-562 leukemia): 35.5%
growth (MALME-3M melanoma): 83.8%
growth (MDA-MB-231 breast): 84.1%
growth (SF-268 CNS): 99.3%
growth (SF-295 CNS): 41.7%
growth (SF-539 CNS): 88.5%
growth (UACC-257 melanoma): 80.5%
growth (M14 melanoma): 65%
growth (HCT-15 colon): 72.1%
growth (HT29 colon): 77.9%
growth (SNB-75 CNS): 83.1%
growth (SNB-19 CNS): 88.8%
growth (U251 CNS): 86.3%
growth (PC-3 prostate): 64.2%
growth (SK-MEL-5 melanoma): 47.3%
growth (UACC-62 melanoma): 73.2%
growth (LOX IMVI melanoma): 76.5%
growth (SK-MEL-28 melanoma): 112%

CCCCCc1c(C)[nH]c(/C=C2\N=C(c3ccc[nH]3)C=C2Oc2ccccc2)c1C
growth (DU-145 prostate): -68.1% [100 µM] (active)
growth (K-562 leukemia): -43.8% [100 µM] (active)
growth (MALME-3M melanoma): -44.7% [100 µM] (active)
growth (MDA-MB-231 breast): -94.1% [100 µM] (active)
growth (RXF 393 renal): -57.2% [100 µM] (active)
growth (SF-268 CNS): -60.8% [100 µM] (active)
growth (SF-295 CNS): -57.7% [100 µM] (active)
growth (UACC-257 melanoma): -66.9% [100 µM] (active)
growth (M14 melanoma): -96.7% [100 µM] (active)
growth (HCT-15 colon): -99.5% [100 µM] (active)
growth (HT29 colon): -56.9% [100 µM] (active)
growth (SNB-75 CNS): -62.1% [100 µM] (active)
growth (SNB-19 CNS): -95.2% [100 µM] (active)
growth (U251 CNS): -99.6% [100 µM] (active)
growth (PC-3 prostate): -21.6% [100 µM] (active)
growth (SK-MEL-5 melanoma): -61% [100 µM] (active)
growth (UACC-62 melanoma): -92.3% [100 µM] (active)
growth (LOX IMVI melanoma): -90% [100 µM] (active)
growth (SK-MEL-28 melanoma): -95.1% [100 µM] (active)

CC(C)OP(=O)(OC(C)C)c1ncc(-c2ccc(C(F)(F)F)cc2)c(NC2CCCCCC2)n1
growth (DU-145 prostate): -81.2% [33.3 µM] (active)
growth (K-562 leukemia): -22.1% [33.3 µM] (active)
growth (MALME-3M melanoma): -85% [33.3 µM] (active)
growth (MDA-MB-231 breast): -8.63% [33.3 µM] (active)
growth (RXF 393 renal): -85.7% [33.3 µM] (active)
growth (SF-268 CNS): -90.6% [33.3 µM] (active)
growth (SF-295 CNS): -85.6% [33.3 µM] (active)
growth (UACC-257 melanoma): -41.1% [33.3 µM] (active)
growth (M14 melanoma): -90.2% [33.3 µM] (active)
growth (HCT-15 colon): -7.06% [33.3 µM] (active)
growth (HT29 colon): -68.3% [33.3 µM] (active)
growth (SNB-75 CNS): -18.6% [33.3 µM] (active)
growth (SNB-19 CNS): -27.9% [33.3 µM] (active)
growth (U251 CNS): -87.4% [33.3 µM] (active)
growth (PC-3 prostate): -68% [33.3 µM] (active)
growth (SK-MEL-5 melanoma): -87.2% [33.3 µM] (active)
growth (UACC-62 melanoma): -64.8% [33.3 µM] (active)
growth (LOX IMVI melanoma): -63.3% [33.3 µM] (active)
growth (SK-MEL-28 melanoma): -74.5% [33.3 µM] (active)

O=C1c2cccc3c([N+](=O)[O-])ccc(c23)C(=O)N1CCCCl
growth (DU-145 prostate): -82.1% [100 µM] (active)
growth (K-562 leukemia): -25.8% [100 µM] (active)
growth (MALME-3M melanoma): -73.9% [100 µM] (active)
growth (MDA-MB-231 breast): -93.1% [100 µM] (active)
growth (RXF 393 renal): -83.3% [100 µM] (active)
growth (SF-268 CNS): -78.9% [100 µM] (active)
growth (SF-295 CNS): -92% [100 µM] (active)
growth (UACC-257 melanoma): -97% [100 µM] (active)
growth (M14 melanoma): -85.6% [100 µM] (active)
growth (HCT-15 colon): -82.6% [100 µM] (active)
growth (HT29 colon): -63.2% [100 µM] (active)
growth (SNB-75 CNS): -98.6% [100 µM] (active)
growth (SNB-19 CNS): -97.8% [100 µM] (active)
growth (U251 CNS): -97.4% [100 µM] (active)
growth (PC-3 prostate): -90.8% [100 µM] (active)
growth (SK-MEL-5 melanoma): -95.6% [100 µM] (active)
growth (UACC-62 melanoma): -96.3% [100 µM] (active)
growth (LOX IMVI melanoma): -85.5% [100 µM] (active)
growth (SK-MEL-28 melanoma): -97.3% [100 µM] (active)
